Some test systems named below: AXL; BLK; BMPR1A; BMPR1B; BMPR2; BMX; BRAF; BRSK1.
Holding throughout (details): concentration: 1 μM, replicates: in singlicate; n = 1
For another experiment, the system named is T1, BIKE.
T1 construct: gene BMP2K

The test system of the next experiment is T2, BRK.
T2 construct: gene PTK6
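Note: KINOMEscan kinase panel screen.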

As for `Cc1cc(Nc2nc(-c3cccc(C)n3)nc3ccccc23)ccn1` [GW872411], the “%Inh” value in the experiment on AXL is 0%; with BIKE it was 0%; in the experiment with BLK, 0%; with BMPR1A, 3%; in the experiment with BMPR1B, 0%; with BMPR2 it was 0%. Moreover, the “%Inh” value in the experiment on BMX, with BRAF, in the experiment on BRK and in the experiment with BRSK1 was 0% in each case.

`COc1ccc(-c2coc3ccc(-c4nnc(SCc5cccc(C#N)c5)o4)cc23)cc1`: the “%Inh” value is 21% in the experiment on AXL; 0% with BIKE; 0% in the experiment on BLK; 14% with BMPR1A; 17% with BMPR1B; 18% with BMPR2. In addition, the “%Inh” value is 28% in the experiment on BMX, 0% in the experiment on BRAF, 10% with BRK and 0% with BRSK1.

For the compound `Cc1ccccc1COc1cc(-n2cnc3cc(Cl)ccc32)sc1C(N)=O` [GW813349], the “%Inh” value in the experiment with AXL was 2%; with BIKE it was 20%; with BLK, 18%; in the experiment on BMPR1A, 0%; in the experiment on BMPR1B, 12%; with BMPR2, 26%. Also, the “%Inh” value is 1% with BMX, 6% in the experiment on BRAF, 0% with BRK and 0% in the experiment with BRSK1.

`COc1cc2nccc(Nc3ccc(OCc4ccc(NC(C)=O)cc4)cc3)c2cc1OC.Cl` [GW440135]: the “%Inh” value in the experiment on AXL was 13%; in the experiment with BIKE it was 0%; with BLK, 26%; with BMPR1A it was 24%; in the experiment with BMPR1B it was 0%; in the experiment with BMPR2 it was 8%. Moreover, the “%Inh” value in the experiment with BMX turned out to be 26%; in the experiment on BRAF, 6%; in the experiment with BRK, 36%; in the experiment with BRSK1, 0%.

As to `O=C(Nc1n[nH]c2nc(-c3ccccc3)c(Cl)cc12)C1CC1` [SB-734909], the “%Inh” value is recorded as 0% with AXL; 21% in the experiment with BIKE; 0% in the experiment with BLK; 9% in the experiment with BMPR1A; 27% in the experiment on BMPR1B; 0% in the experiment with BMPR2. Also, the “%Inh” value stood at 1% with BMX, 62% in the experiment with BRAF, 0% with BRK and 70% with BRSK1.

Turning to `O=C1NC(=O)C(c2ccccc2)=C1Nc1cccc(O)c1` [SB-390534], the “%Inh” value in the experiment with AXL amounted to 27%; in the experiment with BIKE, 4%; with BLK, 6%; in the experiment with BMPR1A, 2%; with BMPR1B, 0%; in the experiment with BMPR2, 10%. Moreover, the “%Inh” value in the experiment with BMX stood at 15%; in the experiment with BRAF it was 0%; with BRK, 0%; in the experiment on BRSK1, 2%.

With `COC(=O)c1c(-c2ccccc2)c2cc(Br)ccc2c(=O)n1Cc1ccc(NC(=O)CCC(=O)O)cc1`, the “%Inh” value was 0% with AXL; 0% in the experiment with BIKE; 4% in the experiment on BLK; 0% in the experiment on BMPR1A; 6% in the experiment on BMPR1B; 7% with BMPR2. Also, the “%Inh” value with BMX was 2%; in the experiment on BRAF it was 42%; in the experiment with BRK, 0%; with BRSK1, 0%.

In the case of `O=C(Nc1n[nH]c2nc(-c3ccccc3)c(Br)cc12)C1CC1` [SB-708998], the “%Inh” value was 0% in the experiment on AXL; 28% in the experiment on BIKE; 8% with BLK; 16% in the experiment with BMPR1A; 0% in the experiment on BMPR1B; 0% in the experiment on BMPR2. Also, the “%Inh” value amounted to 7% in the experiment with BMX, 31% in the experiment on BRAF, 0% with BRK and 60% in the experiment with BRSK1.

Regarding `CCC(=O)c1c(-c2ccccc2)c2cc(Cl)ccc2c(=O)n1Cc1ccc(C(=O)O)cc1`, the “%Inh” value in the experiment on AXL is on record as 0%; with BIKE, 0%; in the experiment with BLK it was 0%; in the experiment on BMPR1A, 0%; in the experiment with BMPR1B, 0%; in the experiment with BMPR2 it was 4%. The “%Inh” value in the experiment on BMX turned out to be 0%; with BRAF, 48%; with BRK, 0%; in the experiment with BRSK1 it was 0%.

`Cc1cccc(-c2cc(-c3c[nH]nc3-c3ccccn3)ccn2)c1` [GW679395]: the “%Inh” value in the experiment on AXL is recorded as 0%; in the experiment on BIKE, 0%; in the experiment with BLK, 32%; with BMPR1A, 0%; in the experiment with BMPR1B, 2%; in the experiment with BMPR2 it was 1%. Further, the “%Inh” value in the experiment with BMX is 0%; in the experiment on BRAF it was 8%; with BRK it was 4%; with BRSK1, 0%.

Turning to `COc1cc(Nc2ccnc3ccc(C(F)(F)F)cc23)cc(OC)c1OC` [GW577382], the “%Inh” value with AXL came to 12%; in the experiment with BIKE, 0%; in the experiment on BLK, 34%; in the experiment with BMPR1A it was 0%; in the experiment with BMPR1B, 22%; with BMPR2, 22%. For the same compound, the “%Inh” value in the experiment with BMX was 16%; in the experiment with BRAF it was 8%; with BRK, 8%; in the experiment on BRSK1, 0%.

On to `CCC(=O)c1c(-c2ccccc2)c2cc(Cl)ccc2c(=O)n1Cc1cc(S(C)(=O)=O)n(CCC(C)(C)O)n1`, for which the “%Inh” value with AXL was 10%; in the experiment on BIKE, 21%; with BLK it was 12%; in the experiment with BMPR1A, 0%; with BMPR1B it was 6%; in the experiment on BMPR2, 9%. The “%Inh” value with BMX is reported as 33%; in the experiment on BRAF, 1%; in the experiment on BRK it was 7%; with BRSK1, 11%.

As to `Cc1nnc(-c2ccc(C)c(-c3ccc(C(=O)O)cc3)c2)o1` [GW608005], the “%Inh” value in the experiment on AXL amounted to 0%; with BIKE, 0%; in the experiment on BLK, 31%; in the experiment on BMPR1A, 0%; in the experiment with BMPR1B, 0%; in the experiment with BMPR2, 0%. In addition, the “%Inh” value in the experiment with BMX is 0%; in the experiment on BRAF it was 0%; in the experiment on BRK, 0%; with BRSK1, 2%.

As for `CCc1nc(-c2cccc(C)c2)c(-c2ccncc2)s1`, the “%Inh” value amounted to 0% in the experiment on AXL; 3% with BIKE; 0% in the experiment on BLK; 0% in the experiment on BMPR1A; 0% with BMPR1B; 0% in the experiment with BMPR2. The “%Inh” value is recorded as 0% in the experiment on BMX, 50% with BRAF, 7% in the experiment with BRK and 0% in the experiment on BRSK1.

For `COc1cc2ncn(-c3cc(OCCCc4ccccc4)c(C(N)=O)s3)c2cc1OC` [GSK205189], the “%Inh” value with AXL came to 13%; in the experiment with BIKE, 36%; in the experiment with BLK, 12%; with BMPR1A, 0%; in the experiment on BMPR1B, 0%; in the experiment with BMPR2, 0%. Also, the “%Inh” value in the experiment on BMX was 11%; in the experiment on BRAF it was 0%; in the experiment with BRK it was 1%; in the experiment on BRSK1 it was 1%.

As to `CCc1ccc(-c2ccc3c(c2)-c2nn(C)cc2S(=O)(=O)N3C)cc1`, the “%Inh” value is 8% in the experiment on AXL; 0% in the experiment with BIKE; 0% with BLK; 0% with BMPR1A; 0% with BMPR1B; 0% in the experiment on BMPR2. Further, the “%Inh” value with BMX was 0%; with BRAF it was 32%; in the experiment with BRK it was 0%; in the experiment with BRSK1, 0%.

With `Cl.NS(=O)(=O)c1cccc(Nc2cc(-c3ccc(F)cc3)n[nH]2)c1` [GW824645], the “%Inh” value came to 0% with AXL; 0% with BIKE; 23% in the experiment with BLK; 7% in the experiment with BMPR1A; 0% with BMPR1B; 45% in the experiment with BMPR2. Moreover, the “%Inh” value with BMX worked out at 0%; in the experiment on BRAF it was 33%; with BRK, 0%; with BRSK1, 0%.

Turning to `CCn1c(-c2ccoc2)nc2cnccc21` [SB-733887], the “%Inh” value is given as 5% with AXL; 6% in the experiment with BIKE; 0% in the experiment with BLK; 0% in the experiment on BMPR1A; 10% with BMPR1B; 20% in the experiment with BMPR2. For the same compound, the “%Inh” value in the experiment with BMX turned out to be 0%; with BRAF, 1%; with BRK it was 0%; in the experiment on BRSK1, 0%.

Values taken from paper PMC5540273 (PLoS ONE, 2017).
